Records with an inconclusive call do not appear. Activity calls are given as the source filed them. Unless noted, calls follow the shape of the dose curve; as a rule, active = well fitted curve in either direction with a large enough effect (not every such curve was filed as active); inconclusive = small, poorly fitted or top-dose-only effect, or another doubt; inactive = flat fitted curve, though single readings scatter.
Assays:
[1] = target: Lysosomal acid glucosylceramidase (Homo sapiens) (UniProt P04062); assay: Glucocerebrosidase-p2 (AID 348; in the data active = potency below about 10 µM; also: potency is read from the fitted curve at half-maximal effect); details: purified GBA, blue fluorogenic substrate, 40 min
Lysosomal acid glucosylceramidase (Homo sapiens), sequence (P04062 whole entry, looked up): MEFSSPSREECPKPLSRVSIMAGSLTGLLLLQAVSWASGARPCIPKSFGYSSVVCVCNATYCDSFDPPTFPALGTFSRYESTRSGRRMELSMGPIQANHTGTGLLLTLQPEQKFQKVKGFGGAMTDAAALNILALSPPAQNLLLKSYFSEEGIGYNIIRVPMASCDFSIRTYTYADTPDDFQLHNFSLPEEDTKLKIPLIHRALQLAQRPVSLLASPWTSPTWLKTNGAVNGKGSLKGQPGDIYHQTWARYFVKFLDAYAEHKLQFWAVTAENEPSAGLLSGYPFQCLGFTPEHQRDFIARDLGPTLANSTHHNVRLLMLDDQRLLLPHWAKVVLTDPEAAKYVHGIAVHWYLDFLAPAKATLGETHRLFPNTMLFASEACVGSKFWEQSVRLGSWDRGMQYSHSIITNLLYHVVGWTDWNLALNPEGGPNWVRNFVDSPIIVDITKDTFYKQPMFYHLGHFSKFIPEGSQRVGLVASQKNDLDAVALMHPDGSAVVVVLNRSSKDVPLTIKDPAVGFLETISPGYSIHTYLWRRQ
How it was run: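 Normal human glucocerebrosidase (0.2 nM) with blue fluorogenic substrate (80 uM final) in citrate/phosphate pH 5.9 with 10mM sodium taurocholate, 0.01% tween-20; 40 min RT, NaOH/glycine stop; fluorescence Ex 365/Em 440; AC50 from a titration from 0.6 nM upwards.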

[2] = AP1 Signaling Pathway (AID 357); details: ME-180 AP-1-bla reporter, EGF-induced, beta-lactamase ratio, 5 h; at 7.69 µM (top of the series) unless noted; also: % is scaled to controls: 0 for no effect and ±100 for the full control effect
How it was run: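 Titration-series screen for positive or negative modulators of EC50 EGF-induced signaling in ME-180 cells carrying an AP-1-driven beta-lactamase reporter. After 5 hours at 37 degrees Celsius, CCF4 460nm/530nm emission ratio gave %Activity; AC50 values derived.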

[3] = Stat Signaling Pathway (AID 446); details: ME-180 (cervical carcinoma) SIE beta-lactamase reporter, IL-6 stimulated, 5 h; at 7.69 µM (top of the series) unless noted;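 also: ME-180 cervical cancer cells given 40 pM IL-6 alongside compound; SIE-controlled beta-lactamase reporter measured as 460/530 nm FRET emission ratio; % is scaled to controls: 0 for no effect and ±100 for the full control effect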
How it was run: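 Compound effects on IL-6-induced STAT reporter activity were measured in ME-180 cells. After overnight culture, cells were co-treated with 40 pM IL-6 for 5 hrs before beta-lactamase substrate loading at room temperature.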

[4] = target: Glucocorticoid receptor (Homo sapiens) (UniProt P04150); assay: GR-GFP Redistribution (AID 450;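 active = compounds whose dose series gives a full or clear partial fitted curve of increased nuclear translocation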; also: potency is read from the fitted curve at half-maximal effect); details: U2OS GR-GFP nuclear translocation, laser cytometry, 2 h
Glucocorticoid receptor (Homo sapiens), sequence (P04150 whole entry, looked up, the tested form may be a part): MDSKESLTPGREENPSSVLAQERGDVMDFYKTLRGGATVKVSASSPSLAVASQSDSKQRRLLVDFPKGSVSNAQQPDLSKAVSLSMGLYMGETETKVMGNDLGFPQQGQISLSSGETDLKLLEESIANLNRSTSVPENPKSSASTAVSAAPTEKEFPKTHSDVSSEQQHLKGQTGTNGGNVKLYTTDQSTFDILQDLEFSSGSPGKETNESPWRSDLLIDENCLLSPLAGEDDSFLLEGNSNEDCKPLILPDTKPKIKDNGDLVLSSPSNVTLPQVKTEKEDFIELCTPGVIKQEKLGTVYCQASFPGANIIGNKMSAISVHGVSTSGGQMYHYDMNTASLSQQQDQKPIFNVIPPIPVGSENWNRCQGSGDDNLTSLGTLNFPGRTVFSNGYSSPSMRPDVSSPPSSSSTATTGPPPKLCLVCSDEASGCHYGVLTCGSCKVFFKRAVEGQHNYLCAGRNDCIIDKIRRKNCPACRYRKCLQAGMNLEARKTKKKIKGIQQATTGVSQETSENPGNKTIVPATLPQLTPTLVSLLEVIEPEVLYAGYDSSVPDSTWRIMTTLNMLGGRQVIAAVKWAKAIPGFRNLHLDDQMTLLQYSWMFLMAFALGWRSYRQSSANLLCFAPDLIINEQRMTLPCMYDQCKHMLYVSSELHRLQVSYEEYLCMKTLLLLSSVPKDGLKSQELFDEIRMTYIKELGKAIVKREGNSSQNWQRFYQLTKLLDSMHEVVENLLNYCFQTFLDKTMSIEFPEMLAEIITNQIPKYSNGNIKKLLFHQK

[5] = target: Glucocorticoid receptor (Homo sapiens) (UniProt P04150); assay: GR-EFC Redistribution (AID 451; calls by dose curve; also: potency is read from the fitted curve at half-maximal effect); details: CHO-K1 GR-EFC translocation, beta-gal luminescence, 2 h
How it was run: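 CHO-K1 cells expressing nuclear EA and GR-ED fragments of b-gal; compounds titrated up to 46 uM final, 2 h at 37 C. GR nuclear translocation read as complemented b-gal luminescence after 1 h RT detection.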

[6] = target: Mitogen-activated protein kinase 10 (Mus musculus) (UniProt Q61831); assay: JNK3 AlphaScreen Assay (AID 530); details: JNK3 lysate, c-Jun phosphorylation; series mostly up to 11.4 µM;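 also: kinase came from lysate of stimulated human HepG2 cells; signal reports phosphorylation of biotinylated GST-cJun 1-79 at Ser73 with 10 µM ATP; % is scaled to controls: 0 for no effect and ±100 for the full control effect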
How it was run: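 HepG2 lysate (IL-1b/TNFa pre-activated) + biotin-GST-cJun 1-79 + anti-pSer73 cJun; cpd titration, 15 min RT; ATP 10 uM start; Tris pH 7.6, MgCl2, DTT, vanadate; beads in EDTA buffer; AlphaScreen.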

[7] = NFAT Signaling Pathway (AID 444); details: Jurkat NFAT-bla M1, carbachol, beta-lactamase ratio, 5 h; at 7.69 µM (top of the series) unless noted;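 also: carbachol stimulus at about its EC50 of 1 µM final; % is scaled to controls: 0 for no effect and ±100 for the full control effect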
How it was run: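 Jurkat cells with NFAT-driven β-lactamase reporter and co-expressed M1 receptor, stimulated with carbachol (final 1 uM, ~EC50), compound titration, 5 h at 37 °C. CCF4 loaded 1 h at RT; 460/530 nm ratio gave %activity and AC50.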

[8] = target: 3',5'-cyclic-AMP phosphodiesterase 4B (Homo sapiens) (UniProt Q07343); assay: qHTS Assay for Inhibitors of PDE-IV (AID 607; active = well fitted activation curve with a large enough effect in the main read-out, with a control signal flat, not every such curve was filed as active; also: % of control where 0% means no effect); details: HEK293 ACTOne CNG channel cells, membrane potential fluorescence; series mostly up to 22.9 µM
3',5'-cyclic-AMP phosphodiesterase 4B (Homo sapiens), sequence (Q07343 whole entry, looked up): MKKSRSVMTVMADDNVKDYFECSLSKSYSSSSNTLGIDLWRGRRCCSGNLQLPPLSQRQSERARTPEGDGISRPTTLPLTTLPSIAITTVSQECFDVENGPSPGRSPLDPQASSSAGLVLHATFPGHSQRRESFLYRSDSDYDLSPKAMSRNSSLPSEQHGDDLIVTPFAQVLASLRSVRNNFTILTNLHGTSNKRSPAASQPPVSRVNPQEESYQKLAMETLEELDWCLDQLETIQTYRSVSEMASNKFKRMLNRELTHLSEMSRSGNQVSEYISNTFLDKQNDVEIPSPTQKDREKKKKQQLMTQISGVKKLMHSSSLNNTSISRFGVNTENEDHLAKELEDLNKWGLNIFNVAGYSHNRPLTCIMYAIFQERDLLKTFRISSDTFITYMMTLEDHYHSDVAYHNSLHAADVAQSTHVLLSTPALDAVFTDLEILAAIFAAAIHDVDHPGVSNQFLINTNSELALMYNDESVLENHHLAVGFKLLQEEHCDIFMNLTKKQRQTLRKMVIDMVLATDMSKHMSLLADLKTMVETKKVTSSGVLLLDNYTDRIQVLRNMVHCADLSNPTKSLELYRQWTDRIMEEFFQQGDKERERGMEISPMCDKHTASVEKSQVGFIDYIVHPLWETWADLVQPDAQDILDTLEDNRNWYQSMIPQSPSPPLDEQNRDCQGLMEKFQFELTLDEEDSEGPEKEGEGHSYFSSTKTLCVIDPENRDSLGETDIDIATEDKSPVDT
How it was run: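 ACTOne HEK293 cells carry a modified cAMP-gated CNG channel and express endogenous PDE4; plated 1000 cells/well, compounds up to 22.9 uM final. Membrane-potential dye fluorescence (ex 535/em 590) was read; parental cells received 10 uM forskolin + 100 uM RO 20-1724.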

[9] = target: Cytochrome P450 2D6 (Homo sapiens) (UniProt P10635); assay: qHTS Assay for Inhibitors and Substrates of Cytochrome P450 2D6 (AID 891; active = well fitted curve in the direction sought with a large enough effect; an effect the other way counts as inactive or inconclusive; also: potency is read from the fitted curve at half-maximal effect; nearly all actives have a fitted effect of over 60% in size); details: recombinant CYP2D6, luciferin-ME EGE luminescence; series mostly up to 11.4 µM
Cytochrome P450 2D6 (Homo sapiens), sequence (P10635 whole entry, looked up): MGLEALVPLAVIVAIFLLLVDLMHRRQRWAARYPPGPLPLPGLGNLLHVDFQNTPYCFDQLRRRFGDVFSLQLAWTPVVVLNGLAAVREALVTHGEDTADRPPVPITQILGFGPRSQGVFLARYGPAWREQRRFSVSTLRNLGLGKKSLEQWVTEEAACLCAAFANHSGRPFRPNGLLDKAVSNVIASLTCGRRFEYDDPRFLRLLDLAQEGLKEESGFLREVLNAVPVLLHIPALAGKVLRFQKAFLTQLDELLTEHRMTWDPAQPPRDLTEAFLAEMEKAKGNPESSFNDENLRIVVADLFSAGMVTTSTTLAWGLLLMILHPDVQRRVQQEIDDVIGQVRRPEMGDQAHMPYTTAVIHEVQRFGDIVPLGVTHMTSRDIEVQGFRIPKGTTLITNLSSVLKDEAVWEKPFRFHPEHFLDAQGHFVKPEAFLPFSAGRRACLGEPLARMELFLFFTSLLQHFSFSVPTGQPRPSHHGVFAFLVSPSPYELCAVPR
How it was run: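 Luminescent read-out of luciferin formed by 5 nM human CYP2D6 demethylating 30 uM Luciferin-ME EGE (Km level) over 60 min at room temperature after NADPH regeneration addition. Data normalized to full inhibition by 1.43 uM quinidine.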

[10] = Confirmation and Secondary Assay for Modulators of Hemoglobin Beta Chain Splicing at IVS2 654 locus (AID 910; active = well fitted curve in the direction sought with a large enough effect; an effect the other way counts as inactive or inconclusive;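 also: HeLa cells stably carrying EGFP split by mutant beta-globin IVS2-654 intron; % of control where 0% means no effect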); details: HeLa EGFP-654 splicing reporter, GFP fluorescence, 48 h; series mostly up to 38.3 µM
How it was run: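 HeLa cells stably expressing EGFP interrupted by β-globin IVS2-654 intron, seeded overnight in Opti-MEM/2% FCS, then treated 2 days at 37 °C. Restored splicing read as total peak GFP intensity per well by laser scanning cytometry (488 nm excitation, 500–520 nm emission); 500 nM antisense PNA as control.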

[11] = Confirmation and Secondary Assay for Modulators of Hemoglobin Beta Chain Splicing at IVS2 705 locus (AID 930; active = well fitted curve in the direction sought with a large enough effect; an effect the other way counts as inactive or inconclusive;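 also: HeLa cells stably expressing the EGFP-705 splicing reporter; GFP fluorescence per well restored by corrected splicing of the IVS2-705 intron in EGFP; % of control where 0% means no effect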); details: HeLa EGFP-705 splicing reporter, GFP fluorescence, 48 h; series mostly up to 38.3 µM
How it was run: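 Secondary splice-site specificity test uses HeLa expressing CMV-driven EGFP interrupted by IVS2-705; cells were treated 2 days at 37C with 500 nM antisense PNA as positive control.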

[12] = target: Cytochrome P450 3A4 (Homo sapiens) (UniProt P08684); assay: qHTS Assay for Activators of Cytochrome P450 3A4 (AID 885; active = well fitted curve in the direction sought with a large enough effect; an effect the other way counts as inactive or inconclusive; also: nearly all actives have a fitted effect of over 65% in size); details: recombinant CYP3A4, Luciferin-PPXE luminescence, 60 min; series mostly up to 11.4 µM
Cytochrome P450 3A4 (Homo sapiens), sequence (P08684 whole entry, looked up): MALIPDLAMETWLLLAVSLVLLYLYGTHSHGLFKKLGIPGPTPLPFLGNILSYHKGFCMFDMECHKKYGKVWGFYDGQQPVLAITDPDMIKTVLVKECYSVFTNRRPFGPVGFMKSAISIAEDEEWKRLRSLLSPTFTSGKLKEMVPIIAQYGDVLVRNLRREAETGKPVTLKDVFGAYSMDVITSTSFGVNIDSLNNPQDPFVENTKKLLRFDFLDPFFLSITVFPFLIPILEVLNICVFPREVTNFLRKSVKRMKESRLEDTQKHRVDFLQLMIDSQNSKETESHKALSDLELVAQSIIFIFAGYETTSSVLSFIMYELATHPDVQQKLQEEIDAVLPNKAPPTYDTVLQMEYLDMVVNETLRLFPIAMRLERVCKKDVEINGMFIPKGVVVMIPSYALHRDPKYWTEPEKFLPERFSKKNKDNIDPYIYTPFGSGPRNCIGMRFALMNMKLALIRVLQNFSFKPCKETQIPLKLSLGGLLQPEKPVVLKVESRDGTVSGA
How it was run: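 CYP3A4 activity: Luciferin-PPXE O-dealkylation, 25uM substrate, 200mM KPO4, RT throughout. Read-out is luciferase luminescence; higher values reflect activation.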

[13] = target: Ubiquitin carboxyl-terminal hydrolase 1 (Homo sapiens) (UniProt O94782); assay: Inhibitors of USP1/UAF1: Pilot qHTS (AID 504865; active = well fitted curve in the direction sought with a large enough effect; an effect the other way counts as inactive or inconclusive; also: potency is read from the fitted curve at half-maximal effect; nearly all actives have a fitted effect of over 35% in size); details: purified USP1/UAF1, Ub-rhodamine cleavage fluorescence; series mostly up to 114 µM
Ubiquitin carboxyl-terminal hydrolase 1 (Homo sapiens), sequence (O94782 whole entry, looked up): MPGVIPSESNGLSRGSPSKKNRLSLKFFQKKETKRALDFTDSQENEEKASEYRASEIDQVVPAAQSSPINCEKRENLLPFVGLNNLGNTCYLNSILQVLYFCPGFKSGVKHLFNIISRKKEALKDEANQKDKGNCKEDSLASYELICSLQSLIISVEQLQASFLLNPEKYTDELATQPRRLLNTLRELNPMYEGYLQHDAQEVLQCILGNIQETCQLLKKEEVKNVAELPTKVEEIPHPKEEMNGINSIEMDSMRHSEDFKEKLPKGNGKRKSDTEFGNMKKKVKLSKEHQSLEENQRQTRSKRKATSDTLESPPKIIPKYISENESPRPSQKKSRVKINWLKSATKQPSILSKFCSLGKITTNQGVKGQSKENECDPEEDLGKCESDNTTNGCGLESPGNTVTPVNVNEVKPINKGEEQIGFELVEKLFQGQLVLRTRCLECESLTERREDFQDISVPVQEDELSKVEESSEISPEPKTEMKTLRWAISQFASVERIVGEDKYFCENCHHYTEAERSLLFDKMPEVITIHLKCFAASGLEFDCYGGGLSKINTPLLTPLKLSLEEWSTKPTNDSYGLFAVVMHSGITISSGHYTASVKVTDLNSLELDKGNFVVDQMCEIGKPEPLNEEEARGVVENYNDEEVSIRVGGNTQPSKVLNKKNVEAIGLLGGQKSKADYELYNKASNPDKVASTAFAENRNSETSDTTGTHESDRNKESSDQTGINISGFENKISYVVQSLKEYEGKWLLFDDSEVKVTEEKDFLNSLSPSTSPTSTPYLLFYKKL
How it was run: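 USP1/UAF1 complex (1nM) preincubated with compound 15 min at room temperature, then Ub-Rho substrate (150nM final) added. Fluorescence read kinetically at 480/540 nm, 6 reads every 60 seconds. Buffer: 50mM HEPES pH 7.8, 0.5mM EDTA, 0.1 mg/ml BSA, 1mM TCEP, 0.01% Tween-20.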

O=C1C[C@H]2OCC=C3CN4CC[C@@]5(C(=O)O)[C@H](N1)[C@H]2[C@H]3C[C@H]45
inactive: Potency [1] > 11.4 µM | activity change, negative = inhibition [2] 1.86% | activity, negative = inhibition [3] -5.3% | Potency [4] > 46 µM | Potency [5] > 9.22 µM | Potency [6]

c1ccc(CSCCc2ccncc2)cc1
inactive: Potency [1] > 11.4 µM | activity change, negative = inhibition [2] -1.16% | activity change, negative = inhibition [7] -10.1% | Potency [4] > 46 µM | Potency [5] > 9.22 µM | Potency [6] | Potency [8]
active: Potency [9] 1.26 µM

CN1CCC[C@H](C(=O)OCC(=O)[C@]2(O)CC[C@@H]3[C@H]4CCC5=CC(=O)CC[C@@]5(C)[C@H]4[C@@H](O)C[C@]32C)C1
active: Potency [4] 0.135 µM
inactive: Potency [1] > 11.4 µM | activity change, negative = inhibition [2] 11% | activity, negative = inhibition [3] -2.61% | Potency [5] > 9.22 µM | Potency [6] | Potency [8]

C[C@@]12C[C@H](O)[C@@H]3[C@H](CCC4=CC(=O)CC[C@]43C)[C@H]1CC[C@@H]2c1csc(-c2ccccc2)n1
inactive: Potency [1] > 11.4 µM | activity change, negative = inhibition [2] -1.5% | activity, negative = inhibition [3] -6.13% | Potency [4] > 46 µM | Potency [5] > 9.22 µM | Potency [6] | Potency [8]

COc1cc2c(cc1O)[C@@H](c1cc(O)c(O)c(OC)c1)[C@@](O)(C(=O)O)[C@@H](CO)[C@@H]2O
inactive: Potency [1] > 11.4 µM | activity change, negative = inhibition [2] 0.0448% | activity, negative = inhibition [3] 4.61% | Potency [4] > 46 µM | Potency [5] > 9.22 µM | Potency [6] | Potency [8]

Nc1ncnc2nc(-c3ccc(C[P+](c4ccccc4)(c4ccccc4)c4ccccc4)cc3)[nH]c12
inactive: Potency [1] > 11.4 µM | activity change, negative = inhibition [2] 3.32% | activity, negative = inhibition [3] 1.06% | Potency [4] > 46 µM | Potency [5] > 9.22 µM | Potency [6] | Potency [8]

O=C(O)[C@H]1CCCC[C@@H]1c1c2ccc(=O)c(O)c-2oc2c(O)c(O)ccc12
inactive: Potency [1] > 11.4 µM | activity change, negative = inhibition [2] -17.7% | activity change, negative = inhibition [7] 0.0388% | Potency [4] > 46 µM | Potency [5] > 9.22 µM | Potency [8]

Cc1cccc(CNc2nc(-c3ccc(C(=O)N(C)C)cc3)nc3ccccc23)c1
inactive: Potency [1] > 11.4 µM | activity change, negative = inhibition [2] -29.6% | activity change, negative = inhibition [7] 25.2% | Potency [4] > 46 µM | Potency [5] > 46 µM | Potency [6] | outcome [10] | outcome [11]

CN(C)CC[C@@H](C(=O)C(C)(C)C)c1ccccn1
inactive: Potency [1] > 11.4 µM | activity change, negative = inhibition [2] 2.04% | activity, negative = inhibition [3] 1.4% | Potency [4] > 46 µM | Potency [5] > 9.22 µM | Potency [6] | Potency [8]

COc1ccc(-c2nc3cnc(N4CCNCC4)nc3n(Cc3cccc(OC)c3)c2=O)cc1
inactive: Potency [1] > 11.4 µM | Potency [4] > 9.22 µM | Potency [5] > 46 µM | Potency [8] | Potency [12]
active: activity change, negative = inhibition [2] 109% [activator] | activity change, negative = inhibition [7] 101% [activator]

Cn1cnc([N+](=O)[O-])c1Sc1nnc(-c2cccnc2)n1C
inactive: Potency [1] > 11.4 µM | activity change, negative = inhibition [2] 19.7% | activity, negative = inhibition [3] 4.54% | Potency [4] > 46 µM | Potency [5] > 9.22 µM | Potency [6] | Potency [8]

COc1ccc(CNc2nc(-c3ccccc3OC)nc3ccccc23)c(OC)c1
active: Potency [13] 20 µM
inactive: Potency [1] > 11.4 µM | activity change, negative = inhibition [2] -13.6% | activity, negative = inhibition [3] 16.1% | Potency [4] > 46 µM | Potency [5] > 46 µM | Potency [6] | Potency [8] | outcome [10] | outcome [11]

Nc1nc2c(c(=O)[nH]1)CN(CCCN1CCOCC1)CN2
inactive: Potency [1] > 11.4 µM | activity change, negative = inhibition [2] 1.77% | activity, negative = inhibition [3] 12.2% | Potency [4] > 46 µM | Potency [5] > 9.22 µM | Potency [6] | Potency [8]

C[C@@H]1CC[C@H]2[C@H](C)[C@H]3[C@H](C[C@H]4[C@@H]5CC=C6C[C@@H](O)CC[C@@]6(C)[C@@H]5C[C@@H](O)[C@]34C)N2C1
inactive: Potency [1] > 11.4 µM | activity change, negative = inhibition [2] -4.34% | activity, negative = inhibition [3] -3.84% | Potency [4] > 46 µM | Potency [5] > 9.22 µM | Potency [6] | Potency [8]

N[C@@H](Cc1cccnn1)C(=O)O
inactive: Potency [1] > 11.4 µM | activity change, negative = inhibition [2] 2.23% | activity, negative = inhibition [3] 2.86% | Potency [4] > 46 µM | Potency [5] > 9.22 µM | Potency [6] | Potency [8]
